Source: PubChem BioAssay (National Center for Advancing Translational Sciences (NCATS))
A selection: hits, their analogues and other compounds. The true share with any hit is near 7.5%.
FLuc modulator = counter-screen for miR-21 project: firefly luciferase inhibitors or activators | P08659 | purified FLuc, Km substrates, luminescence inhibition | Potency, µM (highest dose often 57.5 µM), inactives show at the highest dose activity change, negative = inhibition, most hits filed as inhibitors | 360,000 compounds, 6.9% hits | AID 588342;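 further: plate controls were vehicle for no effect and reference inhibitor for full effect; nearly all actives have a fitted effect of over 55% in size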
Target sequence (P08659 whole entry, looked up): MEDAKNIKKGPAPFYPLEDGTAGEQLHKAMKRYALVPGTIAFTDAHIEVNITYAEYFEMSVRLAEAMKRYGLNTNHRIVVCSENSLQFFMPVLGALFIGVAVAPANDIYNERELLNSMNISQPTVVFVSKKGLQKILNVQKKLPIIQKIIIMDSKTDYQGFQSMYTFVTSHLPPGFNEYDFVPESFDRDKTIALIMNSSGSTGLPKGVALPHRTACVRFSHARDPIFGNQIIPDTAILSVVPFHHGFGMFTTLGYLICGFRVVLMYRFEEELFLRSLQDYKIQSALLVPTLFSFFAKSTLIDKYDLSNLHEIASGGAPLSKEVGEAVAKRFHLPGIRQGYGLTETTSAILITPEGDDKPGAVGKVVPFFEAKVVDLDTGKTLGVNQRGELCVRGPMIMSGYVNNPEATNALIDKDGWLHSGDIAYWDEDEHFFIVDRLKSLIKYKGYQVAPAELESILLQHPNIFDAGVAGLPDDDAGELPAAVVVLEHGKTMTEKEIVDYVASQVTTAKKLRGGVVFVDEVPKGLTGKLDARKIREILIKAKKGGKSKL
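Purified P. pyralis luciferase, 10 nM final, with Km-level 10 uM D-luciferin and 10 uM ATP in 50 mM Tris acetate pH 7.5, 10 mM Mg acetate, 0.01% Tween-20, 0.05% BSA; 6-point qHTS titration about 60 µM downward; luminescence read.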
NPC1 promoter act = activates the NPC1 promoter | Huh7 NPC1 promoter luciferase reporter, 24 h | Potency, µM (top dose mostly 9.22 µM), for inactives: at the highest dose activation, hits mostly activators | 320,000 compounds, 2.4% hits | AID 485313; further: % of control where 0% means no effect; nearly all actives have a fitted effect of over 60% in size
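Compounds in DMSO were transferred onto Huh7 NPC1-luciferase reporter cells pre-incubated 2 h; after 24 h at 37 °C, Amplite reagent was dispensed and luminescence recorded 10 min later.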
SMN2 splice enh = enhancers of SMN2 splice variant expression | HEK293 SMN2-luciferase splicing reporter, luminescence, 30-36 h | Potency, µM (highest dose often 46.1 µM), inactives show at the highest dose activity change, positive = activation, most hits filed as activators | 210,000 compounds, 2.8% hits | AID 1458; further: % of control where 0% means no effect; nearly all actives have a fitted effect of over 55% in size
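HEK293 cells carry an SMN2 minigene-luciferase reporter in which exon 7 inclusion puts luciferase in frame. Cells were seeded at 2000 cells/well, attached for 10-12 hours, then exposed to compounds for 30-36 hours at 37C before ONE-Glo luminescence.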
ELG1 genotoxic = induces genotoxicity in HEK293T cells with luciferase-tagged ELG1 | HEK293T ELG1-luciferase reporter, luminescence, 16 h | Potency, µM (doses to about 46 µM), for the others: at the highest dose activity change, positive = activation, hits mostly activators | 330,000 compounds, 1.3% hits | AID 504466; further: % of control where 0% means no effect; nearly all actives have a fitted effect of over 60% in size
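Luminescence read-out: rising ELG1-luciferase signal, reflecting elevated ELG1 protein under genetic stress, flags genotoxic compounds. Cells were treated for 16 hr at 37 °C before ONE-Glo detection.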
Rab9 promoter act = activates the Rab9 promoter | Potency, µM (titrated, usually from 9.22 µM), without a hit: top-dose activation, negative = inhibition, hits mostly activators | AID 485297 | 320,000 compounds, 2.8% hits | Huh7 Rab9 promoter-luciferase reporter, luminescence, 24 h; further: % of control where 0% means no effect; nearly all actives have a fitted effect of over 60% in size
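Huh7 cells stably carrying a Rab9 promoter-luciferase reporter, 1500 cells per well in OP-MEM I with 10% FBS, treated with compound 24 hours at 37C. Luciferase activity read by luminescence after 10 minutes with Amplite reagent.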
Luc counter = blocks Kinase-Glo luciferase, a counter-screen artifact; Q27757; Kinase-Glo luciferase, ATP luminescence, 8 min; Potency, µM (top dose mostly 38.3 µM), for the others: at the highest dose activity change, negative = inhibition, actives largely listed as inhibitors; 200,000 compounds, 0.28% hits; AID 1379; further: on the % scale 0 is the no-effect control and ±100 the full control effect; nearly all actives have a fitted effect of over 60% in size
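Luminescence was the read-out, taken after 8-minute incubation at ambient temperature. Luciferase turned over luciferin with 10 uM ATP in imidazole pH 7.2 buffer containing KCl, MgCl2, Tween 20 and BSA.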
* marks the source's active call; other numbers are inactive results; u = inconclusive; x = no result given; [ ] = another dose, or the depositor's remark. The call rests on the fitted dose curve; in most records, active means well fitted curve in the direction sought with a large enough effect; inconclusive means small, poorly fitted or top-dose-only effect, or another doubt; inactive means no such curve, though single readings can be large; an effect the other way counts as inactive or inconclusive. Potency means the concentration at half of the fitted maximal effect.

SMILES	FLuc modulator	NPC1 promoter act	SMN2 splice enh	ELG1 genotoxic	Rab9 promoter act	Luc counter
Cc1nn2cc(-c3ccc(N)cc3)nc2s1	11µM*	1µM*	13µM*	u	1µM*	-17%
Cc1c(C(=O)Nc2nccs2)oc2ccc(F)cc12	u	3.5µM*	x	14%	1.6µM*	x
N#C/C(=N\Nc1ccc(F)cc1)C(=N)N1CCCCCC1	2.7µM*	0.45µM*	4µM*	u	0.89µM*	12%
COc1ccc(/C=N\Nc2ncc(F)c(N3CCOCC3)n2)cc1OC	11µM*	-2%	x	-8%	12%	x
COc1ccc(NC(=S)N2CCC(NC(=O)C3CCCCC3)CC2)cc1	2%	0%	x	-5%	1%	x
Cc1ccc(NCc2ccc(C)s2)cc1	21µM*	18%	x	13%	18%	x
CCOc1ccc(-c2c(C)nn3c(C)c(C(=O)Nc4ccccc4C(=O)OC)cnc23)cc1OCC	1%	x	x	x	x	x
CC(C)Oc1ccc(/C=N/NC(N)=S)cc1	15µM*	u	u	17%	u	-1%
CC(CNC(=O)CCc1cn(Cc2ccccc2Cl)c2ccccc12)c1ccccc1 (stereo unspecified)	-10%	x	x	x	x	x
COc1cccc(C(=O)NNC(=S)NC2CCCCC2)c1	u	u	u	11%	2.2µM*	-1%
COc1cccc(CNc2ccc(F)c(Cl)c2)c1OC	0%	0%	-28%	2%	2%	3%
CCOC(=O)c1oc2nc3c(cc2c1N)CCCC3	5.4µM*	1.4µM*	x	u	1.4µM*	x
Cc1cc(NC(=O)C(=O)c2c(C)[nH]c3ccccc23)no1	5%	-3%	-22%	u	-11%	3%
COc1ccc(Cn2c(C(=O)O)c(CNCc3ccccc3F)c3ccc(OC)cc32)cc1	2%	x	x	x	x	x
Oc1ccccc1Nc1ncnc2c1oc1ccccc12	-2%	-3%	-1%	u	6%	0%
COc1ccccc1C(=O)NNC(=O)C1CCCO1 (stereo unspecified)	5%	0%	x	2%	-2%	x
COc1ccc(/C=C2\SC(=S)N(CCC(=O)Nc3ccccc3C(=O)O)C2=O)cc1	21µM*	-5%	x	-2%	-1%	x
Cc1ccccc1Nc1oc(-c2ccccc2)nc1-c1cccc2ccccc12	x	x	13%	x	x	-1%
COc1ccc(/C=N/Nc2nncc3ccccc23)cc1	0.17µM*	0.28µM*	0.71µM*	0.26µM*	0.2µM*	11µM*
Cc1ccc2[nH]c(O)c(N=NC(=O)c3ccc(NS(=O)(=O)c4cccs4)cc3)c2c1	5.4µM*	2%	x	-4%	0%	x
CCOC(=O)c1ccc(NC(=O)Nc2ccc3c(c2)OCCO3)cc1	19µM*	-1%	-11%	-3%	-4%	1%
Oc1ccc(-c2cn3c(n2)SCC3)cc1	u	10%	9%	17%	4%	-4%
CC(C)NC(=O)c1sc(=S)n2c1[nH]c(=O)c1ccc(C(=O)NCCc3ccc(Cl)cc3)cc12	u	-2%	x	-5%	-3%	x
CCOc1cc(C(=O)Nc2ccc3oc(-c4ccc(F)cc4Cl)nc3c2)cc(OCC)c1OCC	u	x	12%	x	x	x
O=C(NC(=S)Nc1ccccc1)c1cccs1	17µM*	2µM*	x	u	u	x
SMILES	FLuc modulator	NPC1 promoter act	SMN2 splice enh	ELG1 genotoxic	Rab9 promoter act	Luc counter
O=C(CN1C(=O)CC(c2ccccc2)=Nc2ccccc21)Nc1ccc(Br)cc1	-3%	x	x	x	x	x
O=[N+]([O-])c1ccc(NCc2ccccc2)nc1	21µM*	28%	u	u	24%	1%
COc1ccc(NC(=O)Nc2ccc(Br)cn2)cc1	-17%	3.5µM*	u	18%	2.8µM*	1%
O=C(C[C@@H]1C/C=C\CCCC(=O)OC[C@@H]2CCCN2C1=O)N[C@@H](CO)Cc1ccccc1	x	x	x	2%	x	x
Cc1ccc(-c2nn(-c3ccccc3)cc2/C=C/C(=O)OCC(=O)NC2CC2)o1	-11%	-6%	9%	-2%	2%	-1%
CCN1CCN(c2cc(C)c3cc(NC(=O)c4cc(OC)cc(OC)c4)ccc3n2)CC1	17µM*	26%	15%	u	28%	x
CCOc1ccc2nc(NC(=O)c3ccccn3)sc2c1	0.38µM*	0.1µM*	x	u	u	x
CCn1c(=O)c2cc(C(=O)N(C)c3cc(C)ccc3C)sc2c2ccccc21	-18%	x	1%	x	x	x
CN(CC(=O)Nc1ccc(F)cc1)C(=O)c1ccc2ccccc2n1	-2%	-3%	x	1%	-1%	x
O=C(/C=C\Nc1cccc(F)c1)c1ccc2c(c1)OCO2	0.12µM*	0.32µM*	x	0.15µM*	u	x
Clc1ccc2nc(-c3ccc4c(c3)OCO4)cn2c1	0.12µM*	0.32µM*	x	u	0.13µM*	u
CSc1nc2cc3c(cc2n1C(=O)c1ccc(C)cc1)OCCO3	u	3%	7%	8%	16%	-1%
COC(=O)c1ccc(/C=C2\N=C(SC)SC2=O)cc1	-6%	0%	x	0%	1%	x
CC(=O)OCCCN1c2ccccc2Nc2nnc(-c3ccccc3)cc21	2.4µM*	1.8µM*	14µM*	u	1.6µM*	-7%
Cc1ccc(-n2nc3c(n2)/C(=N/O)CC/C3=N\O)cc1	9.5µM*	u	13µM*	u	3.2µM*	13µM*
Cc1cccc(C(=O)NC2CCN(CC(=O)Nc3ccc4c(c3)OCO4)CC2)c1	4%	0%	x	1%	-20%	-1%
CCOc1ccc(Sc2cc(C(=O)NCCCOC)c3ccccc3n2)cc1	4%	x	x	x	x	x
O=C(Nc1cccc(NC(=O)c2ccco2)c1)c1cccc(Br)c1	u	2%	x	-18%	-3%	x
COc1cccc(-c2cc(=O)c3ccccc3o2)c1N	x	2.3µM*	11µM*	x	2.1µM*	-9%
CCCCC(=O)OCC(=O)Nc1ccc(C)c(F)c1	17µM*	1%	-13%	2%	-8%	1%
Cc1ccc(NC(=O)CSCc2cc(=O)n3cc(C)sc3n2)cc1	1%	0%	x	0%	-3%	x
COc1cc(C)c(C(=O)Oc2cc(C)c(C(=O)O)c(O)c2)c(O)c1	19µM*	-2%	x	5%	7%	x
O=C(O)c1cccc(N/N=C/c2sc(N3CCOCC3)nc2-c2ccccc2)c1	1.2µM*	4µM*	17%[1.84 µM]	15µM*	2.8µM*	-11%
Cc1ccc(CNc2ncnc3onc(-c4ccc(F)cc4)c23)cc1	-10%	x	x	x	x	x
